Test results reported in PubChem BioAssay (NCATS).
Records with an inconclusive call do not appear. A call without a number means that no potency is given here. Activity calls are given as the source filed them. Unless noted, calls come from the whole dose curve; as a rule, active = well fitted curve in the direction sought with a large enough effect; inconclusive = small, poorly fitted or top-dose-only effect, or another doubt; inactive = no such curve, though single readings can be large; an effect the other way counts as inactive or inconclusive.

Tests used:
Tov112D = assay: Primary qHTS to identify gynecologic anti-cancer compounds using libraries of approved drugs and bioactive compounds (AID 1345084); conditions: Gynecologic cancer cell panel viability, ATPlite luminescence, 48 h; series mostly up to 57.5 µM; note: nearly all actives have a fitted effect of over 55% in size; note: potency is the fitted concentration of half-maximal effect
In short: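 Luminescence from the ATPlite ATP-monitoring reagent indicates viable cell number; lower signal means cytotoxicity. Cells received compound 16 h after seeding and were exposed for 48 h across five concentrations.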

[1] = qHTS assay for small molecule activators of the human pregnane X receptor (PXR) signaling pathway (AID 720659; call rule not given here)
[2] = Drug repurposing screens with cells derived from glioblastoma tumor samples (AID 1345199); conditions: GBM patient neurospheres viability, ATP luminescence, 48 h; note: nearly all actives have a fitted effect of over 40% in size; note: potency is the fitted concentration of half-maximal effect
In short: (§1)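 Four patient lines of CD133+ GBM neurospheres were screened at several concentrations; hits were retested in those lines plus three slower-growing GBM lines, using 48-hour treatment and ATP-based viability.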

astro = assay: as above; conditions: viability, ATP luminescence, 48 h; series mostly up to 45.9 µM
In short: as §1

[3] = molecular target: Nuclear receptor subfamily 1 group I member 2 (Rattus norvegicus) (UniProt Q9R1A7); assay: qHTS assay for small molecule activators of the rat pregnane X receptor (rPXR) signaling pathway (AID 651751; call rule not given here); conditions: rPXR reporter cells, luciferase (One-Glo), 24 h
[4] = at 45.9 µM (top of the series), tumour line B
[5] = at 45.9 µM (top of the series), tumour line D
[6] = at 46.1 µM (top of the series), tumour line C

Chain of Nuclear receptor subfamily 1 group I member 2 (Rattus norvegicus) (Q9R1A7 whole entry, looked up): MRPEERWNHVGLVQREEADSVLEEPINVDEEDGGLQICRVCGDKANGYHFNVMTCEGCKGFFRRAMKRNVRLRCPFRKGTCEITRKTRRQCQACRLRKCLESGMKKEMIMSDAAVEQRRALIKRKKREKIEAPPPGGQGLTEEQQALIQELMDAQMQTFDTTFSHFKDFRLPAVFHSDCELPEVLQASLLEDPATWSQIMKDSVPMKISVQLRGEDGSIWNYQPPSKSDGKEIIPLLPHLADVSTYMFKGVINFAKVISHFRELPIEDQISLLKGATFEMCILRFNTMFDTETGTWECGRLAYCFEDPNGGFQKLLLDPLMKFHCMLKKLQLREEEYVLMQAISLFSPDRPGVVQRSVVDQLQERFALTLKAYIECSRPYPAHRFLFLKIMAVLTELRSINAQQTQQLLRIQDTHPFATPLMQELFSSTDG

With `C=C[C@H]1[C@H](O[C@@H]2O[C@H](CO)[C@@H](O)[C@H](O)[C@H]2O)OC=C2C(=O)OCC[C@H]21` the Potency (Tov112D) was “inactive”.
With `CN1CCCC1CCOC(c1cc2nccc(C(=O)O)c2[nH]1)c1ccccc1Cl` (stereo not given) the Potency (Tov112D) was “inactive”.
In the case of `COC(=O)C12C(=O)C(C)(O)C(=O)C1(C)C(C)=CC1C34CCC(OC3=O)C(C)(CO)C4CCC12C` (stereo not given), the Potency (Tov112D) is reported as “inactive”.
For `COC1=CC(=O)O[C@@H](/C=C/c2ccccc2)C1`, the Potency (Tov112D) was “inactive” and the outcome [1] was “inactive”.
With `C[C@@](O)(COc1ccc(C#N)cc1)C(=O)Nc1ccc(C#N)c(C(F)(F)F)c1` the Potency (Tov112D) was “inactive”.
For `CC[C@H]1CN2CC[C@H]1C[C@H]2[C@H](O)c1ccnc2ccc(OC)cc12`, the Potency (Tov112D) was “inactive”.
In the case of `N#CC(C#N)=Cc1cc(O)c(O)c(O)c1`, the activity, negative = cell killing [2, 4] is reported as -27.1% (inactive) and the Potency ([2]; tumour line D) is reported as 12.6 µM (active).
For `COC1CC(O[C@H]2CC[C@@]3(C)C(=CCC4C3C(O)[C@@H](O)[C@]3(C)[C@@H](C(C)=O)CC[C@]43O)C2)OC(C)C1OC1CC(OC)C(OC2OC(C)C(O)C(O)C2O)C(C)O1` (stereo not given in full), the activity change, negative = cytotoxicity (Tov112D) was 3.02% [at 11.6 µM] (inactive).
In the case of `CCC(C)(OC(C)=O)C(=O)O[C@H]1[C@H](OC(C)=O)C[C@@H]2[C@@](C)([C@@H]3C[C@H]4C=CO[C@H]4O3)[C@H](C)C[C@H](OC(C)=O)[C@@]2(COC(C)=O)[C@@]12CO2` (stereo not given in full), the Potency (Tov112D) is reported as “inactive”.
For `CC(N)Cc1c[nH]c2ccccc12` (stereo not given), the Potency (Tov112D) was “inactive”.
For `CC(=O)OC1CC(O)C2(C)C(CC(OC(C)=O)C3(C)C2CCC2(C)C(c4ccoc4)C(=O)C4OC423)C1(C)C` (stereo not given), the Potency (Tov112D) was “inactive”.
With `COc1cc2c(cc1OC)[C@@]13CCN4CC5=CCO[C@H]6CC(=O)N2[C@H]1[C@H]6[C@H]5C[C@H]43` the Potency (Tov112D) was “inactive”, the activity, negative = cell killing [2, 4] was -6.02% (inactive) and the activity, negative = cell killing [2, 5] was -3.06% (inactive). The activity, negative = cell killing [2, 6] was 1.45% (inactive), the Potency ([2]; tumour line A) was 0.0794 µM (active) and the Potency (astro) was “inactive”.
For `Cc1cn(C[C@H](N)C(=O)O)c(=O)n(Cc2cc(-c3ccccc3)sc2C(=O)O)c1=O`, the Potency (Tov112D) was “inactive”.
For `C[C@@H]1C(=O)O[C@H]2[C@H](O)[C@@]34[C@@H]5OC(=O)[C@@]3(O[C@@H]3OC(=O)[C@@H](O)[C@@]34[C@H](C(C)(C)C)[C@H]5O)[C@@]12O`, the Potency (Tov112D) was “inactive”.
In the case of `C[C@H]1O[C@@H](O[C@H]2C[C@@H](O)[C@]3(CO)C4C(CC[C@]3(O)C2)[C@@]2(O)CC[C@H](C3=CC(=O)OC3)[C@@]2(C)C[C@H]4O)[C@@H](O)[C@@H](O)[C@H]1O` (stereo not given in full), the Potency (Tov112D) is reported as 0.112 µM (active).
In the case of `CCCSP(=O)(OCC)SCCC`, the Potency (Tov112D) is reported as “inactive”, the Potency (astro) is reported as “inactive” and the max response [3] is reported as 5.9% (inactive).
In the case of `C[C@H]1C(=O)O[C@H]2[C@H](O)[C@]34C5OC(=O)[C@]3(O[C@@H]3OC(=O)[C@H](O)C34[C@H](C(C)(C)C)[C@H]5O)C12O` (stereo not given in full), the Potency (Tov112D) is reported as “inactive”.
In the case of `O=C1C[C@@H]2OCC=C3CN4CC[C@]56c7ccccc7N1[C@H]5[C@H]2[C@H]3C[C@H]46`, the Potency (Tov112D) is reported as “inactive”, the activity, negative = cell killing [2, 4] is reported as -6.57% (inactive) and the activity, negative = cell killing [2, 5] is reported as -6.6% (inactive). The activity, negative = cell killing [2, 6] was 6.33% (inactive), the Potency ([2]; tumour line A) was 12.6 µM (active) and the Potency (astro) was “inactive”. The max response [3] was 0.534% (inactive).
With `Cc1cccc(NC(=O)N[C@@H]2N=C(c3ccccc3)c3ccccc3N(C)C2=O)c1` the Potency (Tov112D) was “inactive”.
In the case of `C/C=C(\C)C(=O)OC1C(C)OC(OC2C(C)OC(OC3CCC4(C)C(=CCC5C4CCC4(C)C(C(C)OC6OC(COC7OC(CO)C(O)C(O)C7O)C(O)C(O)C6O)CCC54O)C3)CC2OC)C(O)C1OC` (stereo not given), the activity change, negative = cytotoxicity (Tov112D) is reported as -0.387% [at 11.6 µM] (inactive).
With `CN1[C@H]2C[C@H](OC(=O)[C@H](CO)c3ccccc3)C[C@@H]1[C@@H](O)C2` the Potency (Tov112D) was “inactive”.
In the case of `CCN1C[C@]2(OC(=O)c3ccccc3NC(C)=O)CC[C@H](OC)[C@@]34[C@@H]2C[C@@H]([C@@H]13)[C@@]1(O)C[C@H](OC)[C@H]2C[C@@H]4[C@]1(O)[C@H]2OC`, the Potency (Tov112D) is reported as “inactive”.
In the case of `C=C[C@H]1CN2CC[C@H]1C[C@@H]2[C@@H](O)c1ccnc2ccccc12`, the Potency (Tov112D) is reported as “inactive”, the activity, negative = cell killing [2, 4] is reported as -7.16% (inactive) and the activity, negative = cell killing [2, 5] is reported as -9.4% (inactive). The activity, negative = cell killing [2, 6] was 15.7% (inactive), the Potency ([2]; tumour line A) was 17.8 µM (active) and the Potency (astro) was “inactive”.
In the case of `C[C@]12CC[C@H]3[C@@H](CCC4=C(Cl)C(=O)CC[C@@]43C)[C@@H]1CC[C@@H]2O`, the activity, negative = cell killing [2, 4] is reported as -16.4% (inactive), the activity, negative = cell killing [2, 5] is reported as -29.9% (inactive) and the Potency ([2]; tumour line A) is reported as 12.6 µM (active).
With `CC(=O)[C@H]1CC[C@H]2[C@@H]3CC[C@@H]4C[C@H](O)CC[C@]4(C)[C@H]3CC[C@]12C` the activity, negative = cell killing [2, 4] was -17.7% (inactive) and the Potency ([2]; tumour line D) was 17.8 µM (active).
In the case of `CCc1[nH]c2ccc(OC)cc2c1CCN(C)C`, the Potency (Tov112D) is reported as “inactive”.
With `C=CC(C)(O)CC/C=C(\C)C(=O)O[C@H]1[C@H](O)[C@@H](CO)O[C@@H](OC(=O)[C@]23CCC(C)(C)CC2C2=CCC4[C@@]5(C)CC[C@H](O[C@@H]6O[C@H](CO[C@@H]7OC[C@H](O)[C@H](O)[C@H]7O[C@@H]7OC[C@@H](O)[C@H](O)[C@H]7O)[C@@H](O)[C@H](O)[C@H]6O)C(C)(C)C5CC[C@@]4(C)[C@]2(C)CC3)[C@@H]1OC1OC(C)C(O[C@@H]2OC[C@@H](O)[C@H](O[C@@H]3OC[C@@H](O)[C@H](O)[C@H]3O)[C@H]2O)C(O)C1O` (stereo not given in full) the activity change, negative = cytotoxicity (Tov112D) was 1.17% [at 6.55 µM] (inactive).
